The campaign covered roughly 6,200 compounds. About 2,900 (47%) were called active. So high a share suggests a set chosen from earlier hits. The list shows a part of the results. Values without a mark were called inactive. No stated cut-off is given here; in the data, active means inhibition above about 50%; inactive means the rest.

The source of these data is PubChem BioAssay AID1259343 (VanderVen Lab, College of Veterinary Medicine, Cornell …, 2017).

The nature of this test: Mycobacterium tuberculosis growth inhibition, primary screen (AID 1259343). The following applies: inhibition: at 10 µM, stronger effect = higher value; outcome: 10 uM.
Turning to `CC(=O)NCCC1CCN(c2nncc(-c3ccc(Cl)cc3)n2)CC1`, the inhibition (usually the relative decrease from the control value, in per cent) is 38%.

Turning to `O=C(NCC1CC1)c1csc(N2CCN(Cc3ccc(Cl)cc3)C2=O)n1`, the inhibition is 33.3%. Next, `COc1ccc(NC(=O)c2ccc(=O)n(C)c2)cc1Br`: 2.47%; `CCc1ncc(CN2CCCC(C(=O)Nc3cccc(-c4ccc(F)cc4)c3)C2)cn1` (configuration not stated): 77% (active). Next, `CCOc1ccc(NC(=O)c2ccc(Br)s2)cc1`: 8.86%; `CC(=O)Nc1cc(C)nn1-c1nc(C)cc(=O)[nH]1`: 100% (active); `Oc1ccc(Nc2nc3nonc3nc2Nc2cccc(Br)c2)cc1`: 49.2%. For the compound `CN[C@H]1C[C@@H](N)[C@H](O)[C@@H](O[C@@H]2O[C@H](CO)[C@@H]3OC4(O[C@@H]3[C@@H]2O)O[C@H](C(N)CO)[C@H](O)[C@H](O)[C@H]4O)[C@@H]1O` (some centres not stated), the inhibition was 41.3%. Regarding `Fc1ccccc1-c1noc2nc(OCc3ccccn3)ccc12`, the inhibition is 90.2% (active). Next, `O=C(CNC(=O)c1cccc(F)c1)N=Nc1c(O)n(CCc2ccccc2)c2ccccc12`: -16.1%. Next, `COc1cc(=C2C=c3ccccc3=N2)[nH]/c1=C\c1[nH]c(C)cc1C`: -5.42%.

In the case of `COc1cc(C=c2sc(=CC(=O)c3ccco3)[nH]c2=O)cc(Br)c1O`, the inhibition is 91.2% (active). Next, `COc1ccc(/C=N\n2c(-c3ccc(Cl)cc3)csc2=N)cc1`: 38.1%; `OC(C#Cc1ccccc1)c1ncc(-c2ccccc2)[nH]1` (configuration not stated): 20.7%; `Cn1c(=O)c([N+](=O)[O-])c(N2CCN(Cc3cccc4ccccc34)CC2)c2ccccc21`: 59% (active). Next, `CC(SC(=S)N1CCCC1)c1nc(C2CC2)no1` (configuration not stated): -46.6%. Next, `Cc1nc(COc2ccc(C(=O)NCc3ccc(F)cc3)cc2)cs1`: -15.9%; `CC(C)(C)c1cc(C(c2ccncc2)N2CCOCC2)cc(C(C)(C)C)c1O` (configuration not stated): 94.5% (active); `COC(=O)c1ccc(-c2noc(CN(C)Cc3cccc(-n4cccn4)c3)n2)cc1`: 50.6% (active). As for `CC(C(=O)NCc1cccs1)S(=O)(=O)c1ccc(C(F)(F)F)cn1` (configuration not stated), the inhibition was 14.3%. With `NC(Cc1ccc(C(F)(F)F)cc1)c1csc(Nc2nccc(C(F)(F)F)n2)n1` (configuration not stated), the inhibition is 94.8% (active).

Take `CCc1cc(=O)[nH]c(-n2nc(C)cc2NC(=O)C2CC(=O)N(c3ccccc3)C2)n1` (configuration not stated): the inhibition is 101% (active). Next, `O=C(Cc1cc(-c2cc3ccccc3o2)on1)NCc1ccco1`: 91.1% (active); `CC1CN(C(=O)Nc2ccccc2C(F)(F)F)c2cccnc2N1` (configuration not stated): 24.7%; `CC(Oc1ccc2cc(Br)ccc2c1)C(=O)NC(N)=O` (configuration not stated): 80.7% (active). Next, `C/C(=C\c1ccccc1)C1Nc2ccccc2C(=O)N1C` (configuration not stated): 48.1%; `Cc1ccc(C(=O)NCCN(C)c2ccccc2)c(C)c1`: 35.9%; `CCOc1ccc(OCCCOc2ccc(CC)cc2)cc1`: -34%. Next, `COC(=O)Nc1ccc(OCc2nc(C)c(C)s2)cc1`: 2.64%.

Regarding `Cc1ccc2oc(=O)n(CCCOc3ccccc3C)c2c1`, the inhibition was 95.8% (active). For `OC(CN1CCCCCC1)CN1c2ccccc2Sc2ccccc21` (configuration not stated), the inhibition is 40.6%. Turning to `Cc1cccc(-c2ccc(NC(=O)C3CCN(C(=O)c4cscn4)CC3)cc2)c1`, the inhibition was 93% (active).

Take `O=C(COc1ccc(F)cc1)NCCc1ccc(OC(F)F)cc1`: the inhibition was 90.5% (active). As to `CCNC(=O)CSc1nnc(-c2ccccc2)o1`, the inhibition is 92.3% (active).

On to `Fc1ccc(Cn2nnc3c(SCc4ccccc4)ncnc32)cc1`, for which the inhibition is 93.4% (active). Next, `CCOc1cc(C=NNc2nc(C)cs2)ccc1OC`: 72% (active).

For `O=C(COc1cccc2cccnc12)NCC1CCCCC1`, the inhibition was 89.7% (active). As to `COc1ccc(C2C=C(c3ccc(Cl)cc3)Nc3nnnn32)cc1` (configuration not stated), the inhibition is 7.81%. Next, `O=C(NC1(c2ccc(Cl)cc2)CCC1)c1cnsn1`: 60.1% (active); `CC(C(N)=O)N1CCC(c2nc3cc(Cl)ccc3s2)CC1` (configuration not stated): 38%. Next, `Cc1ccc(NS(=O)(=O)c2ccc(C)c(F)c2)c(C(=O)O)c1`: 8.32%; `Cc1cc(C)cc(C(=O)Nc2cc(C)nn2-c2nc(C)cc(=O)[nH]2)c1`: 100% (active); `Cc1cnc(NC(=O)C2=C(O)c3ccccc3S(=O)(=O)N2C)s1`: 34.9%. Turning to `C(=NNc1ccc2ccccc2n1)c1cccs1`, the inhibition was 39.2%. Next, `CNc1cccc(-c2ccc(O)cc2)n1`: 33.6%; `Cc1ccc(-c2cnn3c(NCCOCCO)cc(C(C)(C)C)nc23)cc1`: -3.38%. Next, `CCCSc1nnc(NCc2ccc(OC)cc2)s1`: 33.5%; `S=C(NNc1ccccc1)NC12CC3CC(CC(C3)C1)C2`: 84.2% (active); `CCN1CC(CN(C)C(=O)Nc2nc3ccccc3s2)Oc2ccccc21` (configuration not stated): 12.4%. Next, `CNS(=O)(=O)c1ccc(C(=O)N2CCc3ccccc32)o1`: 89.9% (active); `O=C(CCl)NCCCCCCCCCNC(=O)CCl`: 93.8% (active); `Nc1ccc2scnc2c1`: 94.5% (active).

Regarding `Cc1ccc(Cn2nnc3c(=S)nc[nH]c32)cc1`, the inhibition is 92.2% (active). Next, `COc1ccc(NC(=O)CNS(=O)(=O)c2cnn(C)c2)cc1Cl`: 85.8% (active); `Clc1ccc(Sc2ncccn2)cc1`: 2.73%; `CC(C)Sc1n[nH]c(=S)s1`: -48.8%. Turning to `N#Cc1cc2c(nc1SCC(=O)OCc1ccccc1)CCC2`, the inhibition was 41.5%. Next, `Cc1cccc(CN2CCC(C(=O)Nc3cccc(-c4cccc(F)c4)c3)CC2)n1`: 76.4% (active). Next, `COc1ccc(-c2ccc(S(=O)(=O)N3CCCCCC3)cc2)cc1`: 81.1% (active); `Fc1ccccc1-n1cc(-c2ccnc(NC3CCC3)n2)cn1`: 20.1%. Next, `CN(c1cccc(O)c1)S(=O)(=O)c1cc(Cl)sc1Cl`: -2.74%; `Cc1ccc(-c2nnc(SCc3c(C)noc3C)o2)cc1`: 79% (active). Take `c1ccc(CSc2nn3cc(-c4ccccc4)nc3s2)cc1`: the inhibition was 16.3%. Take `CC(C)(Cc1ccc2ccccc2c1)NC[C@@H](O)COc1cccc(Cl)c1C#N`: the inhibition is 87.4% (active).

Take `O=C1NC(C2=Cc3cc(Cl)ccc3OC2)Nc2ccccc21` (configuration not stated): the inhibition is 0.99%. Next, `COc1ccc(/C=N\NC(=O)c2ccncc2)c(C(=O)O)c1OC`: 42.2%. Next, `Oc1ccc(C=Cc2ccncc2)cc1`: 37.5%.

For the compound `O=c1[nH]n(-c2ccc([N+](=O)[O-])cc2)c(=O)c2ccccc12`, the inhibition is 90% (active). Next, `O=C(COC(=O)c1ccco1)Nc1ccc2ccccc2c1`: 39.6%; `N#Cc1ccc([N+](=O)[O-])c(O)c1`: 77.2% (active); `O=S(=O)(c1ccc(Cl)s1)N1CCN(c2ccc(F)cc2)CC1`: -6.71%. Next, `COc1ccc(CC(=O)Nc2cc(C)nn2-c2nc(C)cc(=O)[nH]2)cc1OC`: 99% (active); `Fc1ccc(Nc2nc3cc(Cl)ccc3o2)cc1Cl`: -2.2%; `Fc1ccc(Oc2cc(N3CCc4ccccc4C3)ncn2)cc1F`: 34.6%.

With `Cc1nc(-n2nc(C3CC3)cc2NC(=O)c2ccc(F)cc2)[nH]c(=O)c1C`, the inhibition is 101% (active).

Take `O=c1c(Oc2ccc(Cl)cc2)coc2cc(O)ccc12`: the inhibition is 33.2%. Next, `COc1ccc(-c2noc(CN3CCCC(C(=O)c4ccccc4)C3)n2)cc1` (configuration not stated): 27.8%; `Fc1c(F)c(F)c(NN=Cc2ccc3c(c2)OCO3)c(F)c1F`: 89.5% (active); `CN(C1CCCCC1)S(=O)(=O)NCC1Cc2ccccc2O1` (configuration not stated): -12.8%. Next, `CC(=O)O[C@H]1C[C@@]2(C)[C@@H](C[C@@H](O)[C@H]3[C@@]4(C)CC[C@@H](O)[C@@H](C)C4CC[C@@]32C)/C1=C(\CCC=C(C)C)C(=O)O` (some centres not stated): 69.4% (active); `CCN1CCc2c(sc(NC(=O)c3cccs3)c2-c2nc3ccccc3s2)C1`: 52% (active); `COc1ccc(NC2CC(O)C(CO)O2)cc1` (configuration not stated): “inactive”.

`COc1ccc2cc(C(=O)NNC(=O)c3ccccn3)c(C)nc2c1`: the inhibition was 0.1%.

As for `c1ccc2sc(CSc3ncnc4sccc34)nc2c1`, the inhibition is 35%. On to `O=c1cc(-c2c(F)c(F)c(F)c(F)c2F)oc2c(F)c(F)c(F)c(F)c12`, for which the inhibition is 100% (active). As to `CC(On1nnc2ccc(Cl)cc21)C(=O)NC(=O)NC1CCCCC1` (configuration not stated), the inhibition is 27.5%. Next, `O=S1(=O)CCC(=NNc2ccc(Cl)cc2)c2cc(F)ccc21`: 45%; `CCCc1nc(C(=O)Nc2ccc(NC(=O)CC)c(Cl)c2)cs1`: 54% (active).

On to `CNC(=O)COc1ccc(-c2c(C)cccc2C)cc1`, for which the inhibition was 26.1%.

For the compound `CC(C)CCNC(=O)Cc1csc(SCc2ccc(Cl)cc2)n1`, the inhibition is 68.8% (active). Next, `Nc1ncc(CN2CCCC(C(=O)Nc3ccc(-c4ccco4)cc3)C2)cn1` (configuration not stated): “inactive”; `COC(=O)C1=C(C(=O)OC)SC(=CC(=S)c2ccc(OC)cc2)S1`: 82.8% (active). Next, `O=C(Nc1cccc2cccnc12)N1CCCC1C1CCCC1` (configuration not stated): 27.2%; `CC(C)(C)c1ccc(COc2ccccc2C(N)=O)cc1`: 30.2%; `O=C(CC(O)(c1ccccc1)C(F)(F)F)N1CCN(Cc2ccc(Cl)cc2)CC1` (configuration not stated): 53.2% (active). As for `O=C1OCC(CO)(CO)N=C1NNc1ccc([N+](=O)[O-])cc1`, the inhibition was -25.1%. Next, `CCCc1cc(=O)[nH]c(-n2nc(C)cc2NC(=O)c2ccc3ccccc3c2)n1`: 102% (active); `O=C(c1cc(COc2cccc(C(F)(F)F)c2)on1)N1CCC(c2ccncc2)CC1`: 64.9% (active); `NC(=O)C1CCN(c2nc3cc(C(F)(F)F)ccc3s2)C1` (configuration not stated): 34.5%.

Consider `CC(C)NC(=S)NN=Cc1c(F)c(F)c(F)c(F)c1F`, for which the inhibition is 82.9% (active). Regarding `CN(Cc1nc(COc2ccccc2)no1)CC1CCOCC1`, the inhibition is 29.5%. For the compound `CC(=O)c1ccc(N2CCCC2)cc1OCc1cccc(C)c1`, the inhibition is 36.7%.
